Screen size: about 310,000 compounds; about 14,000 (4.5%) showed an effect of 50% or more. The effect is printed as a negative number. The list comes from a sample in which strong results are over-represented; it also holds similar structures and randomly drawn compounds.
target: human ether-à-go-go-related gene (hERG) potassium channel (human, UniProt Q12809); test: primary screen, population patch clamp on CHO cells stably expressing hERG; higher = less effect of the substance
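Also: peak tail current of the secondary pulse compared with the same well before compound.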

Sequence of human ether-à-go-go-related gene (hERG) potassium channel (Q12809 whole entry, looked up): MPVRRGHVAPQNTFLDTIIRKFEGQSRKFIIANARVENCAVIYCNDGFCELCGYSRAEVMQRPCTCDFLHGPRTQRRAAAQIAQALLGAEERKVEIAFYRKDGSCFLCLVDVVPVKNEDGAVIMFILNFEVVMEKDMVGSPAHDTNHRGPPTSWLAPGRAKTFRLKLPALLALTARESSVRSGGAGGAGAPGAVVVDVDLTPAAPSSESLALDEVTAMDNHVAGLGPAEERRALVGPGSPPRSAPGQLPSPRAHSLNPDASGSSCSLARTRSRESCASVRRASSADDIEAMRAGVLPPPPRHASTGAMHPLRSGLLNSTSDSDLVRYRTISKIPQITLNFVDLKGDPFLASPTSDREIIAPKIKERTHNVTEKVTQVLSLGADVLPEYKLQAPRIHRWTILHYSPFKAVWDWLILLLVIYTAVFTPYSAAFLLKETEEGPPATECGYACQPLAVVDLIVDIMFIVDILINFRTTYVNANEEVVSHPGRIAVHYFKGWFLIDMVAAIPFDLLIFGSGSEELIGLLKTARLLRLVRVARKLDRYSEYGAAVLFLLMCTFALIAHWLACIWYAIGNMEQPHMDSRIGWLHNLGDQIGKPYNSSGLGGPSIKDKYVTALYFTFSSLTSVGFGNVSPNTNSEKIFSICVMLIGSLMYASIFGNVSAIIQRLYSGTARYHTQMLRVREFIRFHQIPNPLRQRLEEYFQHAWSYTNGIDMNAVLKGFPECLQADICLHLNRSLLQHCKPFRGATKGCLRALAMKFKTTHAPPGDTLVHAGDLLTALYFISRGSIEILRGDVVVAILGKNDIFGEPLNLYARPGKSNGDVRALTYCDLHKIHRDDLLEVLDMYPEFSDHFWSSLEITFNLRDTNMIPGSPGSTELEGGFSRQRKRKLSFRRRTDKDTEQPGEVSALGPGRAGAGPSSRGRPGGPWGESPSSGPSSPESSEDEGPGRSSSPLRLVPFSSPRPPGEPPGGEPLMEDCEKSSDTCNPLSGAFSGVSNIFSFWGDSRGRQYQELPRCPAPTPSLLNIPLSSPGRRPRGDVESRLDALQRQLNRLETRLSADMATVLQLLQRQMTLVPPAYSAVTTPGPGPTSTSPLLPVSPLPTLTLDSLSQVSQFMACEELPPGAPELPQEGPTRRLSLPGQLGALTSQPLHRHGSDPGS

SMILES | hERG current change (%, negative = inhibition) at 10uM [%]
C=CCn1c(O)c(C(C)=NCCCN(C)C)c(=O)[nH]c1=O | 5.49
COc1ccc(-c2[nH]ncc2CN(C)Cc2cccnc2)c(F)c1 | -1.66
CCOc1ccc(N2C(=O)CC(N(CCc3ccc(OC)cc3)C(=O)c3cccc(F)c3)C2=O)cc1 (centres unmarked) | -63
CCOC(=O)C1C(=O)OC2(CCOC(C)(C)C2)C1C(=O)OCC (centres unmarked) | 5.89
C=C(C)[C@@H]1CC=C(CN2CCC(CCOC)(C(=O)OCC)CC2)CC1 | -64.7
O=S(=O)(c1cccc(COc2ccc(Cl)cc2Cl)c1)N1CCOCC1 | 3.46
COc1ccc(NC2CCN(C3CC(=O)N(c4ccc(F)c(Cl)c4)C3=O)CC2)cc1 (centres unmarked) | -54.8
O=C(CCN1C(=O)c2ccccc2C1=O)N1CCCCCC1 | 0.431
COC(=O)c1ccccc1NC(=O)c1ccc(COc2ccc(C)c(C)c2)o1 | 11.9
COCCN(CCOC)c1nc(-c2ccc([N+](=O)[O-])cc2)nc2ccccc12 | -34.3
O=C(CSc1ccc2nnc(-c3cccnc3)n2n1)Nc1cccc(F)c1 | -43.6
CCN(CC)S(=O)(=O)c1ccc(OC)c(NC(=O)c2ccc(OC)c([N+](=O)[O-])c2)c1 | -24.4
Cc1cc(C(=O)Nc2cccc3ccccc23)c(C)o1 | 4.69
Cc1ccc(C)c2c1cc(C)c1nnc(SCC(=O)c3cccs3)n12 | -61.5
O=C(Cn1nc2n(c1=O)-c1ccccc1SC2)N/N=C/c1ccncc1 | -1.97
C[N+](C)(CC#Cc1ccccc1)CC(=O)c1ccc(Cl)cc1 | -28.3
O=C(O)c1cccc2c1C(=O)c1ccccc1C2=O | 19.7
CCCOc1ccccc1-n1sc2c(c1=S)-c1cc(OC)cc3c1N(C(=O)C3=O)C2(C)C | 18.5
Cn1c(=O)c2c(nc(N3CCOCC3)n2CCSc2ncccn2)n(C)c1=O | 0.639
C=C(C)Cn1c(N(CCO)Cc2ccccc2)nc2c1c(=O)[nH]c(=O)n2C | -2.53
O=C(CS(=O)(=O)c1ccccc1)Nc1nc(-c2ccccc2)cs1 | -51.9

SMILES | hERG current change (%, negative = inhibition) at 10uM [%]
Cc1ccc(CN2CCN(Cc3cccc4nccnc34)CC2CCO)cc1 (centres unmarked) | -66.6
CCN1C(Nc2ccccc2)=NC[C@@H]1CC(C)C | 3.75
O=C(CCC1N=C2c3ccccc3N=C(SCc3ccc(Cl)cc3)N2C1=O)NCc1ccco1 (centres unmarked) | -52
Cc1ccc(S(=O)(=O)N2CCN(C(=O)COC(=O)c3ccc(Br)o3)CC2)c(C)c1 | -10.3
CS(=O)(=O)N1CCN(CCN2C(=O)c3cccc4cccc(c34)C2=O)CC1 | 7.17
Cn1cc(/C=C(\NC(=O)c2ccccc2)C(=O)NCCCN2CCOCC2)c2ccccc21 | 3.43
CCOc1ccccc1C(=O)N1CCC(n2nnc3cc(C(F)(F)F)ccc32)CC1 | -60
COc1cccc(-c2nc3n(n2)C(c2cccs2)C(C(=O)Nc2cccnc2)=C(C)N3)c1 (centres unmarked) | -72.3
CCCNC(=O)C12CCC(C)(C(=O)O1)C2(C)C (centres unmarked) | 17.2
COc1ccc2c(=O)cc(-c3cccnc3)oc2c1OC | 8.9
COC(=O)c1cc(NC(=O)c2cccc(F)c2)cc(C(=O)OC)c1 | 5.98
CC12CCC(C(=O)Nc3ccc(Br)cn3)(OC1=O)C2(C)C (centres unmarked) | 7.13
COC(=O)Cn1c2nc3ccccc3nc2c2cccc(C)c21 | 9.86
Nc1cc(C(=O)O)c(Oc2ccc(Cl)cc2Cl)cc1C(=O)O | 7.83
O=C1C=C(c2ccccc2)CC(c2ccc(F)cc2)C1 (centres unmarked) | -28.2
Cn1cccc1CC(=O)NNC(=S)NC(=O)c1ccccc1Br | 13.1
CC(=O)N1CCN(Cc2nc3cc(NC(=O)c4ccccc4Cl)ccc3n2C)CC1 | -20.8
CC(=O)c1cccc(OCC(O)CN2CCN(C(=O)c3ccco3)CC2)c1 (centres unmarked) | -2.19
COc1ccccc1C(=O)Nc1cc(Cl)ccc1-n1cncn1 | 0.114
O=C(c1cccc([N+](=O)[O-])c1)N1CCN(c2ccc(Cl)cc2)CC1 | -41.1
Cc1ccc(S(=O)(=O)c2cc3c(=O)n4ccccc4nc3n(C)c2=N)cc1C | -2.47

SMILES | hERG current change (%, negative = inhibition) at 10uM [%]
CCn1cc(C(=O)NCc2ccco2)c(=O)c2cc(S(=O)(=O)N3CC(C)CC(C)C3)ccc21 (centres unmarked) | -7.3
COC(CNC(=O)C1CCCN1C(=O)OCc1ccccc1)OC (centres unmarked) | 5.41
CCOC(=O)c1nn(-c2ccc(C)cc2)c(C)c1C(C)=O | 4.57
CC(C)[C@H](NC(=O)OCc1ccccc1)C(=O)OCc1cc(=O)oc2cc(O)ccc12 | -46.7
COCCNC(=O)CCC1CCN(C/C=C/c2ccccc2OC)CC1 | -3.87
O=C(COc1cccc2cccnc12)NNC(=S)Nc1ccccc1 | -25.8
CCOc1ccccc1N1CCN(C(=O)CNC(=O)c2ccccc2F)CC1 | -51.1
O=C(NCc1ccccc1)N1CCC(n2cnc3cc(F)ccc32)CC1 | -64.3
CC1(C)CC(=O)C2=C(C1)OC(N)=C(C#N)C21CCN(C(=O)OCc2ccccc2)CC1 | -2.49
COc1ccc(-c2cc(C(=O)Nc3ccccc3F)on2)cc1 | 23.3
CCCCNC(=O)C1CCC(CNS(=O)(=O)c2c(C)cc(C)cc2C)CC1 (centres unmarked) | 3.09
O=C(N=Nc1c(O)[nH]c2ccccc12)c1ccc2c(c1)OCO2 | 6.09
c1ccc2c(NCCCN3CCOCC3)c3ccccc3nc2c1 | -66.6
Cc1c(C(=O)N(Cc2ccccc2)C2CCS(=O)(=O)C2)oc2ccccc12 (centres unmarked) | -38.5
O=C(c1ccccc1F)N1CCC2(CC1)OCCO2 | 30.8
CC1CC(C)CN(C(=O)c2ccc(-c3ccc([N+](=O)[O-])cc3)o2)C1 (centres unmarked) | -69.1
O=C1NC(=O)C(=Cc2ccc3c(c2)OCO3)C(=O)N1 | 15.3
CCCCNc1nc2ccccc2n1CC(=O)Nc1ccc2c(c1)OCCO2 | -10.2
Cc1ccc(OCc2cc(C(=O)NCC(C)(C)N3CCOCC3)no2)cc1C | -45.8
Cc1cccc(C)c1NC(=O)CN(C)C(=O)c1cccc(NS(=O)(=O)c2ccccc2)c1 | -4.78
O=C(Cc1ccc(Cl)c(Cl)c1)OCC(=O)c1ccc[nH]1 | -24.9

SMILES | hERG current change (%, negative = inhibition) at 10uM [%]
COc1ccccc1CNC(=O)COC(=O)c1cc(C)oc1C | 0.456
COc1ccc(C(=O)NCC(=O)OCc2ccc(Cl)cc2Cl)cc1OC | -6.66
COC(=O)c1ccc(CN2CCN(Cc3ccc(F)cc3)C(CCO)C2)cc1 (centres unmarked) | 10.1
O=C(OCC(=O)N1CCC(c2ccccc2)=N1)c1ccc([N+](=O)[O-])s1 | -34.7
CCCN1CCC(=O)N([C@H](COc2ccccc2)Cc2ccccc2)CC1 | -68.1
Cc1cc(NC(=O)CSCC(=O)Nc2ccccc2Oc2ccccc2)no1 | -8.79
CC(C)C(=O)Nc1nc2cc3c(cc2s1)OCCO3 | -4.59
COc1ccccc1N1CCN(C(=O)c2cc3n(n2)C(C(F)(F)F)CC(c2ccco2)N3)CC1 (centres unmarked) | -1.94
Nc1c(C(=O)c2ccc(Cl)cc2)sc2c1c(=O)[nH]c(=O)n2-c1ccccc1 | -24.2
CN(C)CC(C)(C)CNC(C(=O)Nc1ccc(Cl)cc1C(F)(F)F)c1ccccc1 (centres unmarked) | -76.9
O=C1C(=O)N(CCN2CCOCC2)C(c2ccncc2)/C1=C(/O)c1ccc2c(c1)OCO2 (centres unmarked) | 8.87
CCC(Oc1ccccc1)C(=O)N(Cc1ccccc1)c1ccccn1 (centres unmarked) | -6.96
CCc1nc2ccc(C(=O)N3CCN(c4ccc([N+](=O)[O-])cc4)CC3)cc2nc1CC | -72.1
Cn1nc(-c2ccc(Cl)cc2)c2cc(C(=O)NCCCN3CCOCC3)sc21 | -13.1
CCOc1ccc(-c2n[nH]c(C)c2-c2ccccn2)c(O)c1 | 13.6
CC1=C(C(=O)OCc2ccccc2)C(c2ccccc2Cl)NC(=O)N1CCCCCC(=O)O (centres unmarked) | -12.4
COc1cccc(NC(=O)Nc2cc(C(=O)O)ccc2N2CC3CC(C2)c2cccc(=O)n2C3)c1 (centres unmarked) | 8.25
COc1ccccc1NC(=O)CN1CCC(n2c(C)nc3cc(F)ccc32)CC1 | -72.2
Cc1nc2cc(NS(=O)(=O)c3ccccc3)ccc2n1C | 9.21
CCOC(=O)C1=C(C)Nc2nc(SC)nn2C1c1ccc(C(=O)OC)cc1 (centres unmarked) | 5.26
